From PubChem BioAssay AID2289 (National Center for Advancing Translational Sciences (NCATS), 2010)
The whole screen tested about 340,000 compounds, of which about 3,300 (0.97%) were called active. About 9% were inconclusive and are not listed. Calls follow the shape of the dose curve; as a rule, active = well fitted inhibition curve with a large enough effect; inconclusive = small, poorly fitted or top-dose-only effect, or effect the other way; inactive = flat fitted curve, though single readings scatter. The list shows a part of the results.

Assay: qHTS Assay for Modulators of miRNAs and/or Inhibitors of miR-21; also: nearly all actives have a fitted effect of over 55% in size
Details: HeLa miR-21-FLuc reporter, luciferase luminescence, 48 h; actives lower the signal
How it was run: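 HeLa miR-21-FLuc reporter line, endogenous miR-21; 2000 cells/well in DMEM/10% FBS; compound titration up to ~40uM final, 48 h, 37 degree Celsius; luciferase detection reagent, 15 min lysis, CCD luminescence.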
Potency is read from the fitted curve at half-maximal effect.

Potency, active:
O=C(Nc1cccc2ccccc12)c1onc2c1CCCC2 5.85 µM
O=c1[nH]cnc2scc(-c3ccc(-c4ccccc4)cc3)c12 0.521 µM
COC(=O)c1c(-c2cccnc2)csc1NC(=O)c1ccc2c(c1)OCO2 1.04 µM
Cc1cccc(-n2ncc3c(N4CCC5(CC4)OCCO5)ncnc32)c1 1.85 µM
COc1ccc(OCc2cc(C(=O)N3CCCC(O)C3)no2)c2ccccc12 (stereo not given) 5.85 µM
CCOC(=O)c1c(C)[nH]c(C(=O)OCc2ccccc2F)c1C 0.414 µM
CCCc1nnc(NC(=O)Nc2ccccc2OC)s1 16.5 µM
CCN(CC)CCN(C(=O)c1ccc2ncsc2c1)c1nc2cc3c(cc2s1)OCO3 1.04 µM
c1ccc2c(c1)oc1c(N3CCOCC3)ncnc12 16.5 µM
Cc1ccccc1Nc1nc(N)nc(-c2oc3ccccc3c2C)n1 4.65 µM
COc1ccc(NC(=O)c2ccc(C)cc2)c(OC)c1 5.85 µM
O=C(O)c1ccc(-c2nc(-c3ccc(Cl)cc3)cs2)cc1 0.414 µM
Cc1cccc(C(=O)Nc2ccc3c(c2)ncn3C)c1 1.47 µM
Cc1ccc2oc(C(=O)N3CCCCCC3)c(C)c2c1 6.56 µM
CC(=O)C(C)Oc1ccc2c3c(c(=O)oc2c1)CCCC3 (stereo not given) 16.5 µM
Clc1ccc(COn2nnc3ccccc32)c(Cl)c1 2.61 µM
c1ccc2c(COn3nnc4ccccc43)cccc2c1 2.61 µM
C/C(=N\O)c1ccc(N2C(=O)C3CC=C(Cl)CC3C2=O)cc1 (stereo not given) 3.29 µM
Cc1nccc(-c2cc(-c3ccc(Cl)cc3Cl)no2)n1 2.33 µM
COc1ccc(C(=O)/C=C/c2ccc(OC)cc2OC)c(O)c1 6.56 µM
CCSc1ccccc1C(=O)Nc1ccc(-c2nc3ccccc3s2)c(O)c1 3.69 µM
COc1ccccc1C(=O)OCc1cc(=O)n2nc(C3CC3)sc2n1 13.1 µM
C=CCn1c(SCC(N)=O)nnc1-c1cc2c(s1)CCC(CC)C2 (stereo not given) 13.1 µM
CC(=O)Nc1ccc(N=Nc2ccccc2)cc1 1.65 µM
c1ccc(CSCc2nc3ccccc3[nH]2)cc1 7.36 µM
O=C(Nc1ccc(N2CCOCC2)cc1)c1nc2ccccc2s1 0.0826 µM
O=C(COc1ccccc1F)N/N=C1\CCCc2ccccc21 3.29 µM
N#CC1CC(c2ccccc2)=NN1c1ccccc1[N+](=O)[O-] (stereo not given) 5.85 µM
c1cn2c(Nc3ccc4c(c3)OCCO4)c(-c3ccc(N4CCOCC4)cc3)nc2cn1 6.56 µM
Cc1ccc(Cn2cnc3nc4c(cc3c2=O)CCCC4)cc1 8.26 µM
CC1(C)CC(=O)c2c(O)cc(OCc3ccc(Br)cc3)cc2O1 3.29 µM
O=C(O)c1cccc(N/N=C/c2cc(Br)cc(Br)c2O)c1 5.21 µM
Cc1cc(C)n2nc(-c3ccc(Cl)cc3)cc2n1 1.17 µM
O=C(CSc1nnc(-c2ccccc2Cl)o1)N1CCOCC1 3.69 µM
Cc1cccc2cc(/C=N/Nc3ccc(C(=O)O)cc3)c(Cl)nc12 0.521 µM
O=C(c1ccc(-c2ccc([N+](=O)[O-])cc2Cl)o1)N1CCOCC1 10.4 µM
N#Cc1ccccc1OCC(=O)NC(=O)NCc1ccco1 6.56 µM
Clc1ccccc1-c1nnc(-c2ccc3c(c2)OCO3)o1 0.585 µM
CCC(=O)Nc1ccc(-c2csc(C)n2)cc1 7.36 µM
COc1ccnc(Oc2ccc3ccccc3c2)c1C#N 2.93 µM
CCCC(=O)OCC(=O)Nc1ccc(N=Nc2ccccc2)cc1 3.69 µM
O=c1cccccc1NN=C1CCCCCC1 3.29 µM
COc1cccc(NC(=O)C(=O)NCC(c2ccc3c(c2)OCO3)N2CCN(C)CC2)c1 (stereo not given) 4.65 µM
Cc1ccc(Cn2nc(C)cc2C(=O)Nc2ccccc2Cl)cc1 7.36 µM
O=C(/C=C/Nc1ccccc1F)c1ccc(Br)cc1 0.293 µM
COc1ccccc1Nc1nc(N)nc(CSC(=S)N2CCOCC2)n1 16.5 µM
COC(=O)c1ccc(COc2ccc(C)cc2[N+](=O)[O-])o1 13.1 µM
COc1ccc(-c2csc(NCc3ccco3)n2)cc1C 5.85 µM
Clc1ccc2nc(N3CCCCC3)sc2c1 2.07 µM
Cc1nnc(SCc2cccc3ccccc23)s1 14.7 µM
CC(C)OC(=O)c1ccc2nc3ccccc3nc2c1 0.656 µM
N/C(=N\OC(=O)CCC1CCCC1)c1ccccn1 3.29 µM
CN(CCC#N)C(=O)c1cc2c(s1)-c1ccccc1SC2 4.14 µM
Cc1ccc(C(=O)O/N=C(\N)c2cccnc2)cc1[N+](=O)[O-] 7.36 µM
Cc1ccc2nc(/C(C#N)=C/c3ccc(-c4ccc(C(=O)OC(C)C)cc4)o3)[nH]c2c1 4.14 µM
O=C(CNC(=O)c1ccccc1F)c1ccc(Br)cc1 1.47 µM
COc1ccccc1NC(=O)Nc1nnc(C(C)C)s1 14.7 µM
CCN1CCN(Cc2ccc(NC(=O)Nc3ccc(SC)cc3)cc2)CC1 14.7 µM
CCOC(=O)c1c(C)[nH]c(N=Nc2ccc(C)cc2C)c1C 10.4 µM
Nn1c(COc2ccc(Cl)cc2)nc2ccccc2c1=O 7.36 µM
Cc1cc(N/C=C/C(=O)c2ccccc2)ccc1Br 0.369 µM
C/C(=N\NC(=O)c1cccc(N/N=C(\C)c2ccco2)c1)c1ccco1 6.56 µM
COc1ccc2nc(NC(=O)c3ccc(Br)s3)sc2c1 1.17 µM
COc1cc(/C=N/O)ccc1OCc1ccc(Cl)cc1 0.369 µM
CC1=NN(C(=O)c2ccoc2C)C(O)(C(F)(F)F)C1 (stereo not given) 10.4 µM
